Results: ChEMBL document CHEMBL3988442, “University of Dundee, Small-Polar-MMV Screening Library” (2021)
Out of some 48,000 compounds screened, about 13,000 (27%) showed an effect of 50% or more. The list shows a part of the results.

The molecules below were run on Wolbachia pipientis (assay: Anti-Wolbachia Cell-Based Screen). Settings: 5 µM.
Assay type: functional
Set-up: scale not given: in the data most compounds retested in dose-response had high values

Structure (SMILES) | Percent Effect [%]
CC1CCCCN1c1nc2c(c(=O)[nH]1)CCN(Cc1cccnc1)C2 (stereo unspecified) | -7.907
CSCCC(=O)N1CCC(c2nccn2CCN(C)C)CC1 | -6.399
CNC(=O)CN1CCC(OCc2ccc(Cl)c(Cl)c2)CC1 | 83.56
CCc1ccc(-c2nn3c(nc2=O)-c2ccccc2NC3C(=O)O)cc1 (stereo unspecified) | -8.075
CN(C)C1CCCN(C(=O)c2cccc(-c3ncc[nH]3)c2)CC1 (stereo unspecified) | 2.392
CCn1c(C)nnc1SCCNC(=O)c1cnc(C(C)(C)C)nc1O | -1.576
CCOc1cc(CNC(=O)C(C#N)c2nc(C)cs2)ccc1OC(F)F (stereo unspecified) | -3.55
O=C(NCc1ccco1)[C@@H]1CC[C@@H]2[C@@H](CCN2Cc2ccc(F)cc2)O1.O=C(O)C(F)(F)F | -0.4343
Cc1c(I)cccc1C(=O)NCc1ncc[nH]1 | -7.865
Cn1cccc1C(O)CNS(=O)(=O)c1ccccc1F (stereo unspecified) | -11.88
CSCC(=O)N1CCC2(CC1)c1ccccc1CC2O (stereo unspecified) | -1.136
COc1ccc2c(c1)CN(C)C(=O)CCN2CC(O)C(C)(C)C (stereo unspecified) | 100.8
Cc1nn(C)c(Cl)c1C1CCCN1Cc1ccccn1 (stereo unspecified) | 85.99
Cc1ccc(CCNc2nccc(-c3cc(C(=O)O)ccn3)n2)o1 | -34.17
COCCCNC(=O)Cc1cc(-c2ccc(Cl)cc2)on1 | 18.42
COCCN(Cc1ccoc1)C(=O)c1cccnc1SC | 9.468
Cc1noc(C)c1CN(C)Cc1csc(-c2ccc(C(C)C)cc2)n1 | -1.572
CCc1c(C(=O)N2CCC3(CCCN(CCO)C3=O)C2)csc1C (stereo unspecified) | 7.73
CSCCC(C)NC(=O)N(C)Cc1cc(Cl)cn1C (stereo unspecified) | -13.17
COc1nc2c(cc1C(=O)NCCCc1csc(N)n1)CCC2 | -5.437
Cc1ccc(CN(Cc2ccccn2)C2CC(C)(C)NC(C)(C)C2)s1.O=C(O)CC(O)(CC(=O)O)C(=O)O | -1.083
c1ccc2c3c([nH]c2c1)C(c1nn[nH]n1)CCC3 (stereo unspecified) | 118.9

Structure (SMILES) | Percent Effect [%]
Cc1n[nH]c(C)c1CCC(=O)N[C@@H]1CCC[C@@H](Oc2ccccc2)[C@@H]1O | 124.4
CC1=Nc2c(c(=O)[nH]n2C(C)C)C(c2ccsc2)S1 (stereo unspecified) | 124.6
CC(c1nc(C2CC2)no1)N1CCN(Cc2cccc(F)c2F)CC1 (stereo unspecified) | 13.59
CCOC(=O)CC1CCCCN1C(=O)c1cc(C)on1 (stereo unspecified) | 7.011
CCn1cnnc1C1CCN(C(=O)c2ccccc2F)CC1 | 104.8
Cc1nc(N2CC[C@@H](NC(=O)c3cnccn3)[C@H](O)C2)c2ccsc2n1 | 4.294
COc1cccc(-c2cc(-c3nc(CN4CCN(C)CC4)no3)[nH]n2)c1 | 0.4618
COCCN(Cc1cccc(OCCO)c1)Cc1ccccc1F | 0.9238
COc1ccc(CCC(=O)NC2CCC(O)CC2)cc1OC (stereo unspecified) | -0.04658
CN(C)C(C(=O)N1CCN(CCn2cccc2)CC1)c1ccc(F)cc1 (stereo unspecified) | -11.45
Cc1nnc(N2CC[C@@H](OCC3CC3)[C@@H](Cc3ccccc3)C2)s1.O=C(O)C(F)(F)F | 4.615
CC(C)NS(=O)(=O)c1cc(C(=O)O)cc(-c2ccc3c(c2)OCO3)c1 | 10.97
CC(C)CN1CCO[C@H]2CCN(c3cnccn3)CC[C@@H]21.O=C(O)C(F)(F)F | 107
CC(CNC(=O)Nc1ccc(N(C)C)nc1)Cn1cccn1 (stereo unspecified) | 10.01
Cc1cc(C(=O)N[C@H]2CN(CCO)C[C@@H]2C2CC2)sc1C | -4.663
O=C(c1nc(=O)[nH][nH]1)N1CCCCCC1 | -25.91
Cc1cccc(CN2CCC3(CCCN(C(=O)NC4CC4)C3)C2=O)n1.O=C(O)C(F)(F)F (stereo unspecified) | 34.29
Cc1nccn1C1CCCN(C(=O)c2ccc3nncn3c2)C1 (stereo unspecified) | 98.97
COc1ccc(CN2C[C@@H](CN(C)C)[C@@H](CO)C2)c(Cl)c1OC | -2.231
NC(=O)c1ccc(S(=O)(=O)NC(=O)COc2ccc3c(c2)CCC3)cc1 | -8.361
Cc1nc(N2CCCC2)nc(C)c1NC(=O)c1ccco1 | 8.53
O=C(CCCc1nc(C2CC2)no1)N1CCCC(c2ccn[nH]2)C1 (stereo unspecified) | -3.493

Structure (SMILES) | Percent Effect [%]
COCC1CC2(CCN(C(=O)c3ccc(C)nc3)CC2)CO1.O=C(O)C(F)(F)F (stereo unspecified) | -3.949
O=C(O)C(F)(F)F.O=C1CCCN1Cc1nnn2c1CN(c1cccnc1)CCC2 | 87.49
CN(C)CC1(O)CCN(Cc2cnc3c(-c4ccccc4)cnn3c2)C1 (stereo unspecified) | -5.196
Cn1cnc2c1CCN(CCCOc1ccc(C#N)cc1)C2 | -1.382
Cc1nc2c(c(NC(C)C)n1)CCN(C1CCOCC1)CC2.O=C(O)C(F)(F)F | -10.52
O=C(CCN1CCCN(c2nccs2)CC1)Nc1ccccc1 | 4.493
CO[C@@H]1CCN(c2ncc(F)cn2)[C@@H]2CN(Cc3cccnc3)C[C@@H]21.O=C(O)C(F)(F)F.O=C(O)C(F)(F)F.O=C(O)C(F)(F)F | -6.486
CCc1cnc(N2CCc3cc(C(=O)NC)c(N(C)C)nc3CC2)nc1.O=C(O)C(F)(F)F | 91.47
CN(Cc1cccc(-n2cccn2)c1)Cc1cccs1 | 32.49
CC1(C)[C@H]2CC=C(CN3CCCn4nc(CCC(=O)O)cc4C3)[C@@H]1C2 | 1.513
Cc1nc(CN2CC[C@H]3[C@@H]2CCC(=O)N3c2cnn(C)c2)cs1.O=C(O)C(F)(F)F | 98.36
Cc1nc(CN[C@H]2CCCN(C(=O)OC(C)(C)C)C2)cs1 | 1.8
CCN(C)c1ncnc2c1CCN(C(=O)c1ccsc1)CC2.O=C(O)C(F)(F)F | -2.544
Cc1noc(C)c1CN(C)CCC(=O)N1CCc2sccc2C1 | -7.36
COCC(=O)NC[C@]1(O)CN(Cc2ccc3c(c2)OCCO3)C[C@H]1O | 114.3
O=C(NCCCNc1ccccn1)NCC1CCS(=O)(=O)C1 (stereo unspecified) | 10.33
Cc1ncc(CN(C)C(=O)Nc2cccc(N3CCNC3=O)c2)s1 | -6.99
Cc1ccc2cc(C(=O)N3CCS(=O)(=O)CC3)[nH]c2c1 | -4.814
O=C(Cc1csc(-c2ccccc2F)n1)NCc1cccc(C(=O)O)c1 | 94.98
O=C(O)C(F)(F)F.O=C(O)C(F)(F)F.c1coc(CN2CCCn3c(CN4CCOCC4)nnc3C2)c1 | 102
Cc1cc(CNc2ccnn2CC(C)C)ccc1-n1cncn1 | -23.25
CC(C#N)CSc1ccccc1NCC(=O)NC(C1CC1)C1CC1 (stereo unspecified) | -11.19
